# Assay outcomes as filed in PubChem.
# LmPK inh: inhibitors of Leishmania mexicana pyruvate kinase | purified LmPK, Kinase-Glo ATP luminescence, 1 h | hit rate 0.37% among 290,000 | Q27686 | Potency, µM (doses to about 57.5 µM), hits mostly inhibitors
# Target sequence (Q27686 whole entry, looked up): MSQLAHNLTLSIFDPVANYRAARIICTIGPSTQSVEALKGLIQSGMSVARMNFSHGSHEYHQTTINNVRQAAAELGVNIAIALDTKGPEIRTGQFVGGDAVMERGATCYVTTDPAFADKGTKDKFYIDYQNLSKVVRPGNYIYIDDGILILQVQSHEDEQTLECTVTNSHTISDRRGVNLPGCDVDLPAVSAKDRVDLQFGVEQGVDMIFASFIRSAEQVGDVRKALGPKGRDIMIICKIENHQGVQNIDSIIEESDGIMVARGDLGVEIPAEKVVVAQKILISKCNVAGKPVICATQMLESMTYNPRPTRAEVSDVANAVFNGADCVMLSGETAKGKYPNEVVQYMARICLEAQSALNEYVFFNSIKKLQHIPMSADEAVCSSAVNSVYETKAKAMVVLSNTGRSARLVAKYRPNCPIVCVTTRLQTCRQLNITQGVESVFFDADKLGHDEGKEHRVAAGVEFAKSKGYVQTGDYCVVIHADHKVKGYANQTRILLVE
#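 In 50 mM imidazole pH 7.2 with 7 mM MgCl2, LmPK (0.1 nM) turned over PEP (0.5 mM) and ADP (0.1 mM) for 1 h at room temperature. Luciferase read-out of ATP.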
# Tb PYK inh: inhibitors of Trypanosoma brucei pyruvate kinase; TbPYK enzyme, Kinase-Glo Plus ATP luminescence, 45 min; Potency, µM (titrated, usually from 76.8 µM), most hits filed as inhibitors; hit rate 0.12% among 410,000; also: nearly all actives have a fitted effect of over 50% in size
#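 ADP (130 uM final) triggers the TbPYK reaction after compound addition; incubation is 45 min at room temperature. Kinase-Glo Plus is then added and luminescence imaged. Normalized data are fitted to concentration-effect curves.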
# RE007 growth inh: less growth of the S. pombe RE007 Vpr strain; Potency, µM (titrated, usually from 92.2 µM), actives largely listed as inhibitors; S. pombe RE007 Vpr strain, BacTiter-Glo ATP luminescence, 24 h; AID 651644; hit rate 0.21% among 360,000; active = well fitted falling curve with a large enough effect; inconclusive = small, poorly fitted or top-dose-only effect; inactive = no such curve, though single readings can be large or run the other way; also: nearly all actives have a fitted effect of over 50% in size
#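 Fission yeast strain RE007, carrying one chromosomally integrated HIV-1 vpr copy, was seeded at OD 0.01 in PMG+AL medium with 23 nL pinned compound. After 24 h at 30 °C and 99% humidity, viability was read by BacTiter-Glo luminescence.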
# FBPA Giardia inh: Giardia lamblia aldolase inhibition; A8B2U2; purified Giardia FBPA; Potency, µM (series often up to 59.6 µM), actives largely listed as inhibitors; hit rate 0.71% among 290,000; AID 2451; also: nearly all actives have a fitted effect of over 55% in size
#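 40 nM FBPA preincubated 10 min at RT with compound (up to 57.5 uM final), then substrate plus GAPDH/TPI/NAD/arsenate coupling and diaphorase/resazurin added. Fluorescence read after 20 min at RT, 525/598 nm.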
# CHX counter: counter-screen hit for Shiga toxin inhibitors, cycloheximide. cell reporter, cycloheximide protein synthesis inhibition counterscreen. max response, %. hit rate 12% among 300,000. AID 2314; in the data active = max response mostly above about 13%, no sharp cut-off; inactive = mostly below about 14%; also: read at 38.3 µM for the half of the compounds with a filed dose
# Shiga inhibitor: blocks Shiga toxin action in Vero cells | AID 2315 | hit rate 9.2% among 290,000 | Vero cells, Shiga toxin protein synthesis inhibition reporter | inhibition, % at 38.7 µM; in the data active = inhibition mostly above about 28%, no sharp cut-off; inactive = mostly below about 43%
# A number is an active result; 0 = inactive; ? = inconclusive; - = no result given; + = active, no number; [ ] = dose if it differs, or a comment. This excerpt belongs to a sample that is enriched for hits. Unless noted, calls follow the shape of the dose curve; as a rule, active = well fitted curve in the direction sought with a large enough effect; inconclusive = small, poorly fitted or top-dose-only effect, or another doubt; inactive = no such curve, though single readings can be large; an effect the other way counts as inactive or inconclusive.
SMILES,LmPK inh,Tb PYK inh,RE007 growth inh,FBPA Giardia inh,CHX counter,Shiga inhibitor
CC(=O)c1ccc(NC(=S)NC(=O)/C=C/c2ccccc2)cc1,0,0,0,0,24,38
CCN(CC)C(=O)c1ccc2nc3ccccc3nc2c1,0,0,0,0,30,65
COC(=O)c1cccc(NC(=O)c2ccco2)c1,0,0,0,0,0,0
COc1ccc(C(=O)COc2ccc(F)cc2)c(O)c1,0,0,0,0,29,69
Nn1c(SCC(=O)Nc2ccc3c(c2)OCCO3)nnc1-c1cccnc1,0,0,0,0,0,0
CCn1c2ccc(OC)cc2c2nc3ccccc3nc21,0,0,0,0,0,0
N=C1C(c2nc3ccccc3[nH]2)=C(O)CN1c1ccccc1,0,0,0,0,0,0
CC(C)(C)c1cc(C(C)(C)C)c2oc(=O)c(-c3nc4ccc(C(=O)O)cc4[nH]3)cc2c1,-,0,-,-,-,-
COc1cccc(C2CC(c3ccc(NS(C)(=O)=O)cc3)=NN2C(=O)c2ccccc2)c1OC (centres undefined),0[11.5 µM],0,0,0,51,134
CCN(CC)S(=O)(=O)c1csc(C(=O)Nc2ccccn2)c1,0,0,0,0,22,+
C(=N\Nc1ccccc1)/c1ccc(N2CCOCC2)cc1,0,0,0,0,48,69
Nc1nc(CSCCO)nc(Nc2ccc(F)cc2)n1,0,0,0,0,25.2,0
c1ccc(-c2csc(Nc3ccc4c(c3)OCO4)n2)cc1,-,0,0,-,-,-
CC(=O)Nc1cccc(CCc2nc3ccccc3[nH]2)c1,0,0,0,0,22.8,-
CCCn1ccc2c(OCC(=O)Nc3ccc(F)cc3F)cccc2c1=O,-,0,-,-,-,-
Clc1ccccc1/C=N/NC1=Nc2cccc3cccc1c23,0,0,0,0,32,66
CCOC(=O)Cc1csc(NC(=O)Cc2ccc(C)cc2)n1,0,0,0,0,0,0
COc1ccc(NC(=O)c2ccc3c(c2)C(=O)N(CC2CCCO2)C3=O)cc1O (centres undefined),0,0,0,0,0,0
Cc1cccc([C@@H]2CN(C)CCc3c2cc(O)c(O)c3Cl)c1,-,-,-,0,-,-
NC(=O)COc1cccc2cccnc12,0,0,0,0,0,0
COCC(C)n1c(C)cc(C(=O)CSc2nnc(N)s2)c1C (centres undefined),0,0,0,0,24,0
COc1ccc(S(=O)(=O)NC(=O)C2(C)CCN2C(=O)C(C)(C)c2ccccc2)cc1 (centres undefined),-,0,0[18.4 µM],-,-,-
CCOC(=O)c1ccc(NC(=O)CCc2nc3cccnc3n2Cc2cccs2)cc1,-,0,-,-,-,-
Cc1noc(NC(=O)c2ccccc2)c1C#N,0,0,0,0,0,0
COc1ccc(CNS(=O)(=O)c2cc(CN3C(=O)c4cccnc4C3=O)ccc2OC)cc1,0,0,0,-,0,0
SMILES,LmPK inh,Tb PYK inh,RE007 growth inh,FBPA Giardia inh,CHX counter,Shiga inhibitor
Cc1cc(-c2nc3ccccc3[nH]2)ccc1N,15.8µM,0,?,0,0,144.0
c1ccc(OCCOc2ccccc2-c2nnco2)cc1,0,0,0,0,15,136
COc1ccccc1OCc1ccc(C(=O)N(C)c2ccccc2)o1,0,0,0,0,0,0
Cc1ccc(-c2csc(N3C(=N)SCC3=O)n2)cc1,0,0,0,0,35.9,42.2
CCOc1ccc(NC(=O)CN2CCSc3ccc(S(=O)(=O)N4CCCC4)cc32)cc1,-,0,-,-,-,-
COC(=O)c1ccc(CC(=O)c2nc3ccccc3s2)cc1,0,0,0,0,20,0
COc1ccc(-c2cc(=O)c3cc(OC)ccc3[nH]2)cc1,?,0,0,0,61,94
N=C(N)SCc1cn2ccccc2n1,0,0,0,0,0,0
c1cc2c(cc1-c1cnc3n1CCC3)OCCO2,0,0,0,0,0,87
OCCN(CC#CCC(O)(c1ccccc1)C1CCCC1)CCO (centres undefined),0,0,0,0,0,0
O=C(COc1ccc2ccccc2c1)Nc1nnc(-c2ccco2)s1,0,0,?,0,0,0
O=C(CSc1nnc(-c2ccccn2)o1)Nc1ccccc1,0,0,0,0,0,65
CN(C)c1ccc(N2CC(C)(C)C2=O)cc1,0,0,0,0,33,44
CC1=Nc2ccccc2N=C(N)C1c1ccccc1 (centres undefined),0,0,?,0,40,67
Brc1ccc(/C=N/Nc2ccccn2)cc1,0,0,0,0,40.1,181.8
C[C@@H](O[C@H]1OCCN(Cc2n[nH]c(=O)[nH]2)[C@@H]1c1ccc(F)cc1)c1cc(C(F)(F)F)cc(C(F)(F)F)c1,-,0,-,-,-,-
Cc1cc(NC(=O)CSc2nnc(Nc3ccccc3C)s2)no1,0,0,0,0,0,0
c1ccc(N2CCN(c3nc4cc5c(cc4s3)OCO5)CC2)cc1,0,0,0,0,53,33
COc1ccc(NC(=O)Cc2csc(COc3cccc(C)c3)n2)cc1OC,-,0,-,-,-,-
COC(=O)c1sccc1N/N=C/c1cccc(OC)c1O,0,0,-,0,19,0
COc1ccc(/C=N/Nc2nc(C)cc(-c3ccccc3)n2)cc1OC,0,0,0,0,0,0
Cc1nc2ccccc2c(=O)n1/N=C/c1ccccc1Cl,0,0,0,0,33,72
COc1cccc(N2CC(C(=O)Nc3nnc(SCC(=O)NCc4ccco4)s3)CC2=O)c1 (centres undefined),0,0,0,0,0,0
COc1ccc(-c2nn(-c3ccccc3)cc2/C=N/NS(=O)(=O)c2ccccc2)cc1,0,0,0,0,0,0
Cc1nnc(NC(=O)CSc2cn(Cc3ccccc3)c3ccccc23)s1,0,0,0,0,0,0
SMILES,LmPK inh,Tb PYK inh,RE007 growth inh,FBPA Giardia inh,CHX counter,Shiga inhibitor
COc1ccc(NC(=O)c2ccc3snnc3c2)cc1OC,-,0,-,-,-,-
Cc1nc(NCc2ccccc2)c2nc(-c3ccccc3)n(CCN(C)C)c2n1,-,-,-,0,-,-
Fc1cccc(Cl)c1CSc1nnc2ccccn12,0,0,0,0,42,91
CC(=O)NC(CC(=O)OCC(=O)N1CCc2ccccc21)c1ccccc1 (centres undefined),0,0,0,0,0,0
CCC1(CC(C)C)SC(N)=NC1=O (centres undefined),-,0,0,-,-,-
COC(=O)CSc1nc2ccc(N)cc2s1,0,0,0,?,18.8,0
COc1ccccc1OCCCn1cc(C(=O)c2ccco2)c2ccccc21,0,0,0,0,35,143
Nc1nc(N)c2[nH]c(-c3ccccc3)nc2n1,0,0,0,0,0,0
O=C1C(=Cc2ccccc2[N+](=O)[O-])Cc2ccccc21,-,0,2.5µM,-,-,-
COC(=O)Cc1[nH]n(-c2ccccc2)c(=O)c1C(C)=Nc1ccccc1,0,0,0,0,0,0
Cc1csc(NC(=O)c2cc(-c3ccco3)nc3ccccc23)n1,0,0,0,0,0,0
